PubChem BioAssay AID1508600 (Functional Genomics Laboratory (NCATS/FGL), 2020)
Among all 53,000 sequences or so, about 3,700 (7%) were called active.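 Rule for the calls: active = gene knockdowns whose robust z-score for IL-1 alpha signal is at least 2 or at most -2, so actives lie on both sides; inactive = the rest.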 Shown is part of a subset that was picked to be rich in actives.

assay: Components of the Cytosolic LPS Sensing Pathway: Gene Identification via Genome-wide siRNA Screen; conditions: RAW264.7 macrophages, IL-1a HTRF, actives lie on both sides, screened at 100 nM (by protocol), cells primed 5 h with Pam3CSK4 first;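 note: robust z of the log signal after scaling to non-targeting control siRNA wells of the plate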
Procedure, shortened: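 Supernatant IL-1a by HTRF from RAW264.7 cells primed with Pam3CSK4 (5 hours) and transfected with LipidA (24 hour) after 48h siRNA knockdown at 100 nM; cell viability checked with CellTiter-Glo.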

Sequence | z-score
GGCAGAGACCUCAAAACCATT against Selplg | -2.33 (active)
GGGAUUGAGGGAGAUUUUCTT against Tedc2 | -0.206 (inactive)
GGGAGUUGGUGGAAUGCUUTT against Ech1 | -0.221 (inactive)
GGACAGACGUGCACUUAGATT against Garnl3 | 0.875 (inactive)
CGGUUAGUCUGUCAGUAUCTT against Xrcc3 | 0.488 (inactive)
CCUACGUGAUCAACAAGCATT against Fxn | 0.682 (inactive)
CCAGAAAAAAGAUUGUACATT against Hesx1 | -0.43 (inactive)
GGAACAAGUGUCUGACAGUTT against Emc3 | 1.82 (inactive)
GGUAUACCAAGAAGCUAAGTT against Kctd14 | -0.855 (inactive)
CGAGAUGAAUUUCUAGUAGTT against Tubgcp3 | 1.47 (inactive)
GCCUCUUCGAACUCACUAUTT against St6galnac3 | -0.807 (inactive)
GCAGCCUAUUACCUCAGACTT against Nwd2 | 1.02 (inactive)
CCCAGCACUUUUUCGCUCUTT against Olfr458 | 0.959 (inactive)
GGGCAUACAUAUAACCUAUTT against Fermt2 | -0.285 (inactive)
GGCCACGUUUCUCUUCACCTT against Nyx | -1.12 (inactive)
GGAACUGCUCAUAAAAACATT against Evi2b | 0.0355 (inactive)
GCUCAGCAGGAAAUAACAGTT against Ccdc90b | -2.06 (active)
GCACCAUGUAUACAAAAGATT against Pcdhb3 | 0.0679 (inactive)
GGUACAUGUAUUGUUUCACTT against Cyp2c38 | 2.76 (active)
CCUAGAUUCUGAAUUCGAATT against Pdzd8 | -1.09 (inactive)
GGUGGCUGAAGAUGUGACUTT against Ttyh1 | -3.46 (active)
GGCCAGAGACUGCCUGAUUTT against Acaa1b | 0.225 (inactive)

Sequence | z-score
GGCCUCUUCACUUAUGUAUTT against Inha | -0.22 (inactive)
CGUUUCAGAGUGUUUGUGGTT against Lgalsl | -0.173 (inactive)
GCCACCCUUCUGGAGAUUCTT against Gm6787 | 1.49 (inactive)
GGCCGUGUGCAUCUUUGUGTT against Gpr20 | 1.43 (inactive)
GGCAUAGUGAAUUUAGUCUTT against Iqub | 0.526 (inactive)
GGUAUGUCCUCUGGUCAAUTT against Bpifa1 | 0.282 (inactive)
GGAGGAACUCCUAAAGAAGTT against Galntl5 | -0.511 (inactive)
CCCGUCAAUACCACUUACCTT against Sidt2 | 2.19 (active)
GGUGAUCACUCUCUCUGAATT against Olfr187 | -0.975 (inactive)
GCACUGUUUGUGCAAACAATT against C130071C03Rik | -2.22 (active)
GCGCGAUAGAUUUUGUUUATT against Ier5l | -0.427 (inactive)
AAACAGUCAUUUCCUAUAGTT against Olfr1502 | -2.04 (active)
GCAUUUCCCAGCCUGAUACTT against Aif1l | -0.584 (inactive)
GCUUAAUGCCUUGAAACGATT against Tsg101 | 1.9 (inactive)
GCCAACUCGAACAUUUUGATT against Zfp280b | 0.567 (inactive)
CGUGACUAUUCUGAUAAGUTT against Arl15 | 0.134 (inactive)
GGUAAGGAAAACAAAUAUGTT against En1 | 2.13 (active)
GCUCAUUGAGUACAAGACCTT against Ndufs2 | 1.76 (inactive)
GCCUGGUUAUUAAUUUAUCTT against Dzank1 | -0.724 (inactive)
GGAAGUUAAUGGGUAAAGUTT against Olfr365 | -1.67 (inactive)
GGGCACAGACAUGUUUGAGTT against Padi3 | -1.35 (inactive)
GCACUGCAACACUUGGUCCTT against Lcn12 | -0.99 (inactive)

Sequence | z-score
GGAAGAACAGAGGCAGAAGTT against Trpv3 | -0.629 (inactive)
GCAUCGCAUAUUGGAAUGCTT against Lim2 | 0.366 (inactive)
GGUCCGGUCUCAGACUUCATT against Ift27 | 1.16 (inactive)
CCUUGUUGUGACAAGCUUUTT against Rchy1 | -0.362 (inactive)
GCAAAGACGAAAUGCCGAGTT against Ttc32 | -0.23 (inactive)
CGAUUGCUCUUAACCCUUGTT against Zfp597 | -0.233 (inactive)
GGAAGUAGAGAUCUCCUUATT against Btn1a1 | 0.96 (inactive)
GGAUAUCACUUGCUAUUCCTT against Abraxas2 | -0.406 (inactive)
CCUGGUGCUUCGUAAUUACTT against Cyp11a1 | -1.03 (inactive)
GGUUGUACCUACAACAGAUTT against Tiprl | -0.773 (inactive)
GGCCACUUGAGAACAUUCGTT against Nop10 | 0.331 (inactive)
GCAAGUGGAGUUUAUUGAUTT against Dbndd2 | -0.0399 (inactive)
GCUACUCCAUUUACAUCUATT against H2bc1 | -0.122 (inactive)
GGAUCACUAACUUUUCCAATT against Trpc3 | 3.46 (active)
GGACACUAUGACGGAAGUATT against Apoe | -1.13 (inactive)
CGACCUUAAGCUAAGCAGUTT against Aff3 | 1.18 (inactive)
GGUGGAGAGAAAGAGAAAATT against Mcm8 | 0.767 (inactive)
GGGUAUGACAACAAACUUCTT against Gabrg2 | -0.422 (inactive)
GGGCAGGGAUGUUUAGAUCTT against Homer2 | 0.499 (inactive)
GGAGUAAAUUGAGAAACCATT against Acsm5 | -0.149 (inactive)
GGGAUAAAGAGAGACCCAATT against Flywch1 | 0.889 (inactive)
GCCACUUCACAGCAAGCUATT against Cdk2ap1 | 3.27 (active)

Sequence | z-score
GGACUAUAUGAGAUAAACUTT against Pask | 0.371 (inactive)
CCUAAUCUCUUGUAGGUAUTT against AU018091 | 1.03 (inactive)
GGUCAGCGAACCACGAUAATT against Olfr314 | -0.792 (inactive)
AGCUGCUCUGAGUUAGAAATT against Scd2 | 0.934 (inactive)
GGGUACAGACGAUGUUUGATT against Unc45b | 0.347 (inactive)
GGCAAUUUGUGGAUUAUUGTT against Olfr1105 | -0.458 (inactive)
GGAGGAAUUCAUUAGAAACTT against Psmc1 | -2.04 (active)
GGAUCUCCUUUUUUUUCAATT against Gabrr1 | 0.0887 (inactive)
GGGAUCAUAAAGAUAACUUTT against Fasn | 2.2 (active)
CCUACUACAUCCGCUACUGTT against Apba2 | -0.366 (inactive)
GGGACCUUUUCAGGACCUUTT against Ucp2 | -0.954 (inactive)
GCCAAUUAAUGAUUGCUUUTT against Zfp322a | 0.945 (inactive)
GGCAGAUUCUAAAUAUAGCTT against Itga9 | -0.52 (inactive)
GCCUUAGGUUGAUAGGAGGTT against Tas2r110 | -0.191 (inactive)
GGAAUAUCCAGUAUUGAUUTT against Cd180 | -0.396 (inactive)
GGCACAUUCAUAGAACAAGTT against Znrd1as | 2.01 (active)
GACCCAGGCUCUGCUCUUUTT against Olfr1413 | 0.413 (inactive)
GCACAGCUAAACUUAACUATT against Taz | 0.711 (inactive)
CCCUAAGCUCUGUUCCCAGTT against Olfr371 | -0.561 (inactive)
GGGCUGCUGCUUAGCAAUCTT against Egln3 | -0.0783 (inactive)
CGUGGGCCUAUGCUUGUCATT against Tsc1 | 0.32 (inactive)
GGCAGCUAUUGCUCUGGAATT against 5730596B20Rik | -0.293 (inactive)

Sequence | z-score
GGUACAAUCCCAGAUUUGATT against Smc3 | -2.37 (active)
GGCAAUAGCUACACCUUCATT against Csf1r | 1.9 (inactive)
GGAAGAGAGGGUGAAUAUGTT against Tmem41b | -2.56 (active)
GGUUUCAUGAAAGAGGAGCTT against Cbs | -0.926 (inactive)
GGGCAUUGGCAAGAAAAAGTT against Ahdc1 | -0.543 (inactive)
GGCAGAUCUUCUUUGGAAATT against Ugt2b38 | 0.757 (inactive)
GCCGUUUUAUGUGGCAGAATT against Slc35d3 | 0.141 (inactive)
GCAGAUUAGCUUCGUCAACTT against Top2a | -0.588 (inactive)
GGUGGUCUGAGAAAUACUCTT against Czib | 2.06 (active)
GGAACAUUCUCUCCUUAUGTT against Ctps | -0.168 (inactive)
GCAAUACUAUUCAGUCCAUTT against Gnai3 | -2.45 (active)
GGAUCUUUACAUCUCUAACTT against Krtap31-1 | 1.58 (inactive)
GCGUGUCUUGCUCUUUUGATT against Usp22 | -1.21 (inactive)
GCACAACAUACCCUGUGGUTT against Syn1 | -2.72 (active)
GGUGACUGACAACCAGACATT against Dkkl1 | -0.171 (inactive)
GCACUGCUAUUUACAAAAATT against Tex16 | -1.73 (inactive)
GCAAGUGCGACUGUAUCUGTT against Gdpd2 | -2.2 (active)
GGAUCAAUCCACAGACGACTT against Dbr1 | 1.56 (inactive)
GCUGUUAAGUAAUGACAGATT against Chst7 | 1.54 (inactive)
